This is part of a sample that, as a whole, favours compounds with a hit. Of some 83,000 tested, about 20% had one in any assay.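 Single-concentration screen, 48 h exposure, 96-well plates. Endpoint: percent growth. Below 10 = active.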 The source made the active and inactive calls.
tested on: MDA-MB-468 breast; test: NCI-60 one-dose screen, 48 h (100 = growth as untreated, 0 = no growth, -100 = all killed); settings: 10 µM unless noted

Row | SMILES | growth
1 | CCc1cccc2c3c(sc12)C(c1ccc(F)cc1)C(C#N)=C(N)O3 (stereo not given) | 31.2% (inactive)
2 | NC(N)=Nc1ccc(Oc2cccc(NC(N)=Nc3ccc(Br)cc3)c2)cn1 | 8.74% (active)
3 | COc1ccc(Nc2ncc(Br)c(NCCCNC(=O)C3CCCC3)n2)cc1 | 54.5% (inactive)
4 | O=S(=O)(O)CCl | 108% (inactive)
5 | COc1ccc(C(=O)/C=C/c2ccc(Cl)cc2)cc1S(=O)(=O)Nc1c(N)nc(SC)[nH]c1=O | 47.3% (inactive)
6 | CCC1CCCCN1C(=S)N/N=C(\C)c1ccccn1 (stereo not given) | -2.96% (active)
7 | COc1cc(/C=C/C(=O)/C=C/c2ccc(-n3ccnc3)cc2)ccc1O | 37.8% (inactive)
8 | CCCCOC(=O)C1OC(Oc2ccc3c(C)cc(=O)oc3c2)[C@@H](OC(C)=O)C(OC(C)=O)C1OC(C)=O (stereo not given in full) | 101% (inactive)
9 | COc1ccc(Nc2ncc(C#N)c(NCCCNC(=O)C3CCC3)n2)cc1 | 43% (inactive)
10 | COC1CCN(Cc2ccc3c(NNC(=O)c4cnccn4)nc4cc(F)ccc4n23)C1 (stereo not given) | -32.1% (active)
11 | Cc1nc(-c2cc3ccccc3oc2=O)ccc1C(=O)/C=C/c1ccc(N2CCOCC2)cc1 | 45.6% (inactive)
12 | COC(=O)c1c2c(c(C)[n+]([O-])c1C)C(=O)C(NCc1ccc(OC)cc1)=CC2=O | -6.29% (active)
13 | CNC(=O)c1cc(Oc2ccc(CC(=O)Nc3cc(C(C)(C)C)cn3C)cc2)ccn1 | 29.5% (inactive)
14 | O=C1c2cccc3cccc(c23)C(=O)N1CC#Cc1ccc2c3c(cccc13)C(=O)N(CCO)C2=O | 94.2% (inactive)
15 | Cc1nc(Nc2ccc(Cl)cc2)c2cnn(-c3ccccc3)c2n1 | 98.3% (inactive)
16 | N=c1c2c(=O)n3c(nc2nc2sc4ccc(Cl)cc4n12)-c1ccccc1Sc1ccccc1-3 | 24.3% (inactive)
17 | O=c1nc(Nc2ccc([N+](=O)[O-])cc2O)sc2ccccc12 | 34.3% (inactive)
18 | OC(c1cc2cc(Br)ccc2c2cc(Br)ccc12)C1CCCCN1 (stereo not given) | -83.1% (active)
19 | O=C(/C=C/c1ccc(Cl)cc1)c1ccc(-n2cc(CN3CCN(c4cc5c(cc4F)c(=O)c(C(=O)O)cn5C4CC4)CC3)nn2)cc1 | 74.4% (inactive)
20 | S=C(Sc1ccc(Cl)cc1)Sc1ccc(Cl)cc1 | -37.6% (active)

Row | SMILES | growth
21 | Brc1ccc(SCN(CSc2ccc(Br)cc2)Cc2ccccc2)cc1 | 98.3% (inactive)
22 | C=C(C)[C@@H]1CC[C@]2(C(=O)N3CCN(C)CC3)CC[C@]3(C)[C@H](CC[C@@H]4[C@@]5(C)C/C(=C/c6ccncc6)C(=O)C(C)(C)[C@@H]5CC[C@]43C)[C@@H]12 | 55.6% (inactive)
23 | COc1ccc(S(=O)(=O)c2ccc(C(N)=O)cc2)cc1NC(=O)c1[nH]c(C)c2c1CCCCC2=O | 31.9% (inactive)
24 | CCCCCCOC(=O)c1cc(-c2ccc(F)cc2)nc2ccccc12 | 105% (inactive)
25 | COc1cc(CNC(=O)CCCCC[P+](c2ccccc2)(c2ccccc2)c2ccccc2)c(OC)c2c1OCO2 | 6.74% (active)
26 | O=C1Nc2ccc(Cl)cc2/C1=C/c1ccc(OCC(=O)c2ccc(Br)cc2)cc1 | 111% (inactive)
27 | O=C(CCCCCCN1CC(=O)N2[C@@H](C3CCCCC3)c3[nH]c4ccccc4c3C[C@H]2C1=O)NO | 64.3% (inactive)
28 | COc1cc(Cl)cc(-c2nn(-c3cccc(NC(=O)Nc4ccc(Cl)c(Cl)c4)c3)cc2-c2ccncc2)c1 | 0.718% (active)
29 | COc1ccc(S(=O)(=O)Nc2ccc(OCc3nnc(-c4ccc(Cl)cc4)o3)c(F)c2)cc1 | 15.2% (inactive)
30 | COc1ccc(C(=O)/C=C/c2cc(-c3ccc4c(c3)OCO4)n[nH]2)cc1OC | 28.2% (inactive)
31 | CCCCCCCC/C=C\CCCCCCCCOc1cccc(CC(=O)NCC[N+](C)(C)C)c1 | 93.1% (inactive)
32 | O=C1NC(=O)N(Cc2ccccc2)CC1Br (stereo not given) | 104% (inactive)
33 | COc1cc(-c2csc(NC(=O)Nc3cc(C(F)(F)F)cc(C(F)(F)F)c3)n2)cc(OC)c1OC | 4.77% (active)
34 | CN(C)c1nc(-c2ccco2)n2nc(-c3ccc(Cl)cc3)cc2n1 | 78.3% (inactive)
35 | Cc1ccc(NC(=O)CCl)cc1Cl | 108% (inactive)
36 | COc1ccc(-c2nc(SCCC(C)C)nc(N/N=C\c3cccc(Cl)c3)c2C#N)cc1 | 95.9% (inactive)
37 | O=S(=O)(NCCNc1nccc(-c2c(-c3ccc(F)c(O)c3)nc3sccn23)n1)c1ccc(Cl)cc1 | 19.5% (inactive)
38 | C#Cc1nc(C2=C(C)C(OC(=O)CCC(=O)O)CC2)cs1 (stereo not given) | 99.6% (inactive)
39 | COc1ccc(-n2nc(C(=O)NCC(=O)O)nc2-c2ccccc2)cc1 | 115% (inactive)
40 | O=C(Nc1nc(-c2ccccc2Cl)cs1)c1cc(-c2ccc(Br)cc2)nc2ccccc12 | 5% (active)
